Measurements as given in PubChem BioAssay (NCATS).
Records with an inconclusive call do not appear. Calls of active or inactive are those of the source. The call rests on the fitted dose curve; in most records, active means well fitted cell-killing curve with a large enough effect; inconclusive means small, poorly fitted or top-dose-only effect, or effect the other way; inactive means flat fitted curve, though single readings scatter.

Key:
Experiment in all cases: Primary qHTS to identify gynecologic anti-cancer compounds using libraries of approved drugs and bioactive compounds (AID 1345084); further: nearly all actives have a fitted effect of over 55% in size
C33A = details: Gynecologic cancer cell panel viability, ATPlite luminescence, 48 h; series mostly up to 57.5 µM
Summary of the method: (§1)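 48 h compound exposure at 37 C, 5% CO2; five-point qHTS. ATPlite luminescence readout of cell ATP.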

CAOV3 = details: Gynecologic cancer cell panel viability, ATPlite luminescence, 48 h; series mostly up to 57.5 µM
Summary of the method: as §1

CASKI = details: Gynecologic cancer cell panel viability, ATPlite luminescence, 48 h; series mostly up to 57.5 µM
Summary of the method: as §1

Es-2 = details: Gynecologic cancer cell panel viability, ATPlite luminescence, 48 h; series mostly up to 57.5 µM
Summary of the method: as §1

HeLa = details: Gynecologic cancer cell panel viability, ATPlite luminescence, 48 h; series mostly up to 57.5 µM
Summary of the method: as §1

Hek293T = details: Gynecologic cancer cell panel viability, ATPlite luminescence, 48 h, control line for the selectivity index; series mostly up to 57.5 µM
Summary of the method: as §1

JEG-3 = details: Gynecologic cancer cell panel viability, ATPlite luminescence, 48 h; series mostly up to 57.5 µM
Summary of the method: as §1

OV90 = details: Gynecologic cancer cell panel viability, ATPlite luminescence, 48 h; series mostly up to 57.5 µM
Summary of the method: as §1

PA-1 = details: Gynecologic cancer cell panel viability, ATPlite luminescence, 48 h; series mostly up to 57.5 µM
Summary of the method: as §1

SKOV3 = details: Gynecologic cancer cell panel viability, ATPlite luminescence, 48 h; series mostly up to 57.5 µM
Summary of the method: as §1

Tov-21-G = details: Gynecologic cancer cell panel viability, ATPlite luminescence, 48 h; series mostly up to 57.5 µM
Summary of the method: as §1

Tov112D = details: Gynecologic cancer cell panel viability, ATPlite luminescence, 48 h; series mostly up to 57.5 µM
Summary of the method: as §1

Measured: Potency

CC12CCC3C(C)(C)C(O)CCC3(C)C1Cc1c(oc(C(=O)O)cc1=O)O2 (stereo unspecified)
inactive: all assays above

Clc1ccc(CN[C@H]2CCN(c3ncc(Br)cn3)C2)c(Cl)c1
inactive: all assays above

COc1cc(/C=C/C(=O)O[C@H]2[C@H](OC(=O)/C=C/c3cc(OC)c(O)c(OC)c3)O[C@H](CO[C@@H]3O[C@H](CO)[C@@H](O)[C@H](O)[C@H]3O)[C@@H](O)[C@@H]2O)ccc1O
inactive: all assays above

COc1cc(/C=C/C(=O)OC[C@H]2O[C@H](O[C@]3(CO)O[C@H](CO)[C@@H](O)[C@@H]3O)[C@H](O)[C@@H](O)[C@@H]2O)cc(OC)c1O
inactive: all assays above

O=C(c1ccccn1)c1cnn2c(-c3ccncc3)ccnc12
inactive: all assays above

O=C(NC[C@H](O)CN1CCc2ccccc2C1)c1cc(NC2COC2)ncn1
inactive: all assays above

CC1=C(C)C(=O)OC(C(C)(O)C2CCC3C4CC=C5CC(OC6OC(COC7OC(CO)C(O)C(O)C7O)C(O)C(O)C6O)CC(O)C5(C)C4CCC32C)C1 (stereo unspecified)
inactive: all assays above

CC(=O)Oc1cc2c(s1)CCN([C@H](C(=O)C1CC1)c1ccccc1F)C2
inactive: all assays above

CCOc1nc2cccc(C(=O)OCc3oc(=O)oc3C)c2n1Cc1ccc(-c2ccccc2-c2noc(O)n2)cc1
inactive: all assays above

CC1CCC2(NC1)OC1C(=O)C3C4CCC5CC(O[C@@H]6O[C@H](CO)[C@@H](O)[C@H](O)[C@H]6O[C@@H]6O[C@@H](C)[C@H](O)[C@@H](O)[C@H]6O)CCC5(C)C4CCC3(C)C1C2C (stereo partly specified)
inactive: all assays above

COc1ccc(/C=C/C(=O)O[C@H]2[C@@H]3C=CO[C@@H](O[C@@H]4O[C@H](CO)[C@@H](O)[C@H](O)[C@H]4O)[C@@H]3[C@@]3(CO)O[C@@H]23)cc1O
inactive: all assays above

CC(=O)OC[C@@]12[C@@H](OC(C)=O)C[C@@H](C)[C@](C)([C@@H]3C[C@H]4C=CO[C@H]4O3)[C@H]1CCC[C@]21CO1
inactive: all assays above

Cc1ccc2c(c1)C=Cc1cc(C)ccc1C2c1cn(Cc2ccc(C(=O)Nc3nn[nH]n3)o2)c(=O)[nH]c1=S
inactive: all assays above
